Common to all, as to type: functional
The test system of assay [1] is Plasmodium falciparum. The assay is described as follows: GSK_TCMDC: Inhibition of Plasmodium falciparum 3D7 in whole red blood cells, using parasite LDH activity as an index of growth. Test compounds present at 2uM.
Assay [2] concerns Plasmodium falciparum. As to the kind of experiment: GSK_TCMDC: Inhibition of Plasmodium falciparum Dd2 in whole red blood cells, using parasite LDH activity as an index of growth. Test compounds present at 2uM.
For a further assay, the system named is HepG2. The assay is described as follows: GSK_TCMDC: Percent inhibition of human HepG2 cell line. Test compounds present at 10uM.

Structures are written as SMILES.

Regarding `N#Cc1ccc(N2CCN(Cc3ccc(-c4cccc(-c5nc6ccccc6[nH]5)c4)cc3)CC2)nc1.O=C(O)C(F)(F)F`, the Inhibition (usually the change of the read-out against control, counted positive when it falls) in the assay with Plasmodium falciparum [1] is 95%; with Plasmodium falciparum [2], 29%; in the assay with HepG2 it was 33%.

Regarding `O=C(O)C(F)(F)F.O=[N+]([O-])c1cccc(CNC2CCN(Cc3ccc(C(F)(F)F)cc3)CC2)c1`, the Inhibition came to 99% with Plasmodium falciparum [1], 28% with Plasmodium falciparum [2] and 0% in the assay on HepG2.

As for `CN1CCN(c2ccnc3ccc(NC(=O)Cc4ccc(Br)c5ccccc45)cc23)CC1`, the Inhibition was determined as 96% with Plasmodium falciparum [1], 99% with Plasmodium falciparum [2] and 8% with HepG2.

On to `O=C(NC1CC1)c1ccc(N2CCC(c3ccccc3)CC2)nc1.O=C(O)C(F)(F)F`, for which the Inhibition in the assay on Plasmodium falciparum [1] stood at 93%; in the assay on Plasmodium falciparum [2], 92%; in the assay on HepG2 it was 16%.

Turning to `Cc1cccc2nc(-c3ccc(-c4ccc(NC(=O)Nc5ccc(Cl)cc5)cc4)cc3)[nH]c12`, the Inhibition in the assay on Plasmodium falciparum [1] is 100%; in the assay with Plasmodium falciparum [2], 100%; with HepG2 it was 52%.

For the compound `COc1ccc2nccc([C@@H](O)CN3CCC(NCc4ccc(OC)c(NC=O)c4)CC3)c2c1`, the values for the Inhibition in the assay with Plasmodium falciparum [1], in the assay on Plasmodium falciparum [2] and with HepG2 were 97%, 0% and 0%, respectively.

For the compound `CC(C)C1C(=O)N(S(C)(=O)=O)C2CCN(C(=O)c3ccc(CN4CCCCC4)c([N+](=O)[O-])c3)C12.Cl` (centres undefined), the Inhibition in the assay with Plasmodium falciparum [1] turned out to be 100%; in the assay on Plasmodium falciparum [2] it was 100%; in the assay with HepG2, 10%.

`Cn1nccc1C(=O)NCCNCc1cccc(-c2csc(-c3nc4ccccc4[nH]3)c2)c1.O=C(O)C(F)(F)F`: the Inhibition in the assay with Plasmodium falciparum [1] was 100%; in the assay with Plasmodium falciparum [2], 2%; with HepG2 it was 30%.

Take `CC(C)(CNC(=O)/C=C/c1ccc(Cl)c(Cl)c1)CNc1cc(=O)c2ccccc2[nH]1`: the values for the Inhibition in the assay with Plasmodium falciparum [1], in the assay with Plasmodium falciparum [2] and in the assay on HepG2 were 96%, 29% and 0%, respectively.

For `O=C(Nc1ccc(N2CCCCC2)c(Cl)c1)c1ccc(Br)o1`, the Inhibition with Plasmodium falciparum [1] stood at 94%; with Plasmodium falciparum [2] it was 94%; in the assay on HepG2, 0%.

Regarding `CC(C)CCN1CCCN(Cc2cccc(NC(=O)c3ccc(Cl)c(Cl)c3)c2)CC1.O=C(O)C(F)(F)F`, the figures for the Inhibition in the assay on Plasmodium falciparum [1], with Plasmodium falciparum [2] and in the assay on HepG2 were 92%, 13% and 35%, respectively.

With `CCOc1ccc(OCC)c(N2CCN(CCCCNC(=O)c3ccc(NC(=O)c4ccc(Cl)cc4)cc3)CC2)c1`, the Inhibition turned out to be 97% in the assay with Plasmodium falciparum [1], 40% with Plasmodium falciparum [2] and 13% with HepG2.

For the compound `COCCN1CCN(Cc2cccc(-c3ccc(-c4nc5ccccc5[nH]4)cc3)c2)CC1.O=C(O)C(F)(F)F`, the Inhibition in the assay with Plasmodium falciparum [1] worked out at 100%; in the assay with Plasmodium falciparum [2], 50%; in the assay with HepG2, 9%.

On to `O=C(N[C@@H](Cc1ccccc1)C(=O)NC1CCCCCC1)c1ccc(O)c(-c2ccc(Cl)c(Cl)c2)c1`, for which the Inhibition in the assay on Plasmodium falciparum [1] stood at 92%; with Plasmodium falciparum [2] it was 99%; in the assay with HepG2, 0%.

Turning to `CC(C)(C)c1cc(NC2CC2)nc(-c2ccccn2)n1`, the figures for the Inhibition in the assay on Plasmodium falciparum [1], with Plasmodium falciparum [2] and in the assay with HepG2 were 94%, 79% and 7%, respectively.

On to `Cc1cc(N/N=C/c2ccc([N+](=O)[O-])cc2)c2ccc(F)cc2n1`, for which the Inhibition was found to be 100% in the assay with Plasmodium falciparum [1], 22% in the assay with Plasmodium falciparum [2] and 0% in the assay on HepG2.

`CC(C)(C)c1ccc2nccc(Nc3cccc(O)c3)c2c1`: the figures for the Inhibition in the assay with Plasmodium falciparum [1], with Plasmodium falciparum [2] and with HepG2 were 99%, 100% and 8%, respectively.

For `CC(C)(C)c1cc(C(=O)N2CCC(c3ccccn3)CC2)n(Cc2ccccc2)n1`, the Inhibition with Plasmodium falciparum [1] worked out at 96%; in the assay with Plasmodium falciparum [2], 90%; with HepG2, 3%.

For `COc1ccccc1NS(=O)(=O)c1cc(C(=O)Nc2ccc(N3CCOCC3)c(S(=O)(=O)Nc3ccccc3Cl)c2)ccc1Cl`, the Inhibition came to 97% in the assay on Plasmodium falciparum [1], 25% with Plasmodium falciparum [2] and 0% in the assay with HepG2.

For the compound `CCCNC(=O)c1ccnc(-c2ccc(CNC3Cc4ccccc4C3)cc2)c1.O=C(O)C(F)(F)F`, the Inhibition in the assay with Plasmodium falciparum [1] is 92%; in the assay with Plasmodium falciparum [2], 21%; in the assay on HepG2 it was 24%.

Consider `CC1CCCN(C(=O)c2cc(-c3ccccn3)nc3c(Cl)cccc23)C1` (centres undefined), for which the values for the Inhibition with Plasmodium falciparum [1], with Plasmodium falciparum [2] and with HepG2 were 86%, 9% and 2%, respectively.

Regarding `CNC(=O)C1Cc2c([nH]c3ccc(Br)cc23)C2(CCN(CCc3ccccc3)CC2)N1` (centres undefined), the Inhibition in the assay on Plasmodium falciparum [1] was found to be 100%; in the assay on Plasmodium falciparum [2], 60%; in the assay on HepG2, 15%.

On to `COc1ccc(NC(=O)/C=C/c2cc(Br)ccc2F)cc1OCCN(C(C)C)C(C)C.O=C(O)C(F)(F)F`, for which the Inhibition in the assay on Plasmodium falciparum [1] came to 100%; in the assay on Plasmodium falciparum [2], 14%; in the assay on HepG2, 22%.

In the case of `Cc1cc(C2CCN(CCCCNC(=O)c3ccc(NC(=O)c4ccc(Cl)cc4)cc3)CC2)c(C)cc1OCc1nccn1C.Cl`, the Inhibition was 100% in the assay on Plasmodium falciparum [1], 98% with Plasmodium falciparum [2] and 18% in the assay with HepG2.

Turning to `Cn1cc(C2CCN(CCCCCNC(=O)/C=C/c3ccc(Cl)c(Cl)c3)CC2)c2cc(O)ccc21`, the Inhibition in the assay on Plasmodium falciparum [1] stood at 94%; with Plasmodium falciparum [2] it was 0%; in the assay on HepG2, 11%.

Turning to `Cl.OCCNc1nc(Nc2ccccc2)nc2ccccc12`, the results for the Inhibition with Plasmodium falciparum [1], in the assay on Plasmodium falciparum [2] and in the assay on HepG2 were 93%, 61% and 5%, respectively.

Take `Cc1cc(NC(=O)c2cccs2)ccc1OC1CCN(Cc2ccc(C#N)cc2)C1.O=C(O)C(F)(F)F` (centres undefined): the Inhibition is given as 82% in the assay on Plasmodium falciparum [1], 61% with Plasmodium falciparum [2] and 13% with HepG2.

Regarding `O=C(c1cccc(-c2ccc(-c3nc4cc(C(F)(F)F)ccc4[nH]3)cc2)c1)N1CCCCC1CN1CCC(O)C1` (centres undefined), the Inhibition is on record as 92% in the assay on Plasmodium falciparum [1], 100% with Plasmodium falciparum [2] and 19% in the assay with HepG2.
